ATXN viability: Viability Counterscreen for Primary qHTS for Inhibitors of ATXN expression. S2 cells (HEK-293 line with an ATXN2-luciferase reporter) viability, CellTiter-Fluor protease fluorescence, 24 h. Potency, µM (doses to about 56.7 µM), actives largely listed as cytotoxic. 0.49% of 400,000 active. AID 651635, 2014; further: potency means the concentration at half of the fitted maximal effect; nearly all actives have a fitted effect of over 40% in size
IL-1B inflam inh: qHTS for Inhibitors of Inflammasome Signaling: IL-1-beta AlphaLISA Primary Screen; THP-1 LPS/ATP IL-1B secretion, AlphaLISA, 16 h; stronger effect = lower value; activity change, % at 57.5 µM; 4.7% of 360,000 active; in the data active means activity change below about -50%; inconclusive means mostly about -30% to -49%; further: on the % scale 0 is the no-effect control and ±100 the full control effect
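THP-1 cells pretreated 1 hr with compounds (up to 57.5 uM final), then stimulated with LPS (250 ng/mL final) plus ATP (1.25 mM final); secreted IL-1B measured by AlphaLISA after 16 hr, decreased signal indicating inhibition.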
ATXN2 expr inh: Primary qHTS for Inhibitors of ATXN expression; 0.72% of 360,000 active; HEK-293 ATXN2-luciferase reporter, luminescence, 24 h; Potency, µM (titrated, usually from 57 µM), without a hit: top-dose activity change, negative = inhibition, most hits filed as inhibitors; further: potency means the concentration at half of the fitted maximal effect; on the % scale 0 is the no-effect control and ±100 the full control effect; nearly all actives have a fitted effect of over 55% in size
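ATXN2-luciferase reporter cells (luciferase flanked by upstream and downstream ATXN2 gene portions) were treated 24 h at 37 °C with compounds at up to 57 uM. SteadyGlo luminescence gave expression; GF-AFC fluorescence gave viability.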
MCF10A rerep: A quantitative high throughput screen for small molecules that induce DNA re-replication in MCF 10a normal breast cells; MCF 10A DNA re-replication, Hoechst nuclear intensity, 48 h; Potency, µM (titrated, usually from 46.1 µM), without a hit: at the highest dose activity, positive = re-replication, usual class: activators; 2.9% of 350,000 active; further: potency means the concentration at half of the fitted maximal effect; % of control where 0% means no effect; nearly all actives have a fitted effect of over 50% in size
SW480 rerep: A quantitative high throughput screen for small molecules that induce DNA re-replication in SW480 colon adenocarcinoma cells. SW480 DNA re-replication, Hoechst DNA content imaging, 48 h. Potency, µM (series often up to 46.1 µM), without a hit: at the top dose re-replication activation, actives largely listed as activators. 1.8% of 340,000 active; further: potency means the concentration at half of the fitted maximal effect; % of control where 0% means no effect; nearly all actives have a fitted effect of over 55% in size
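Compounds, transferred as 23 nL by pin tool, were incubated with cells for 48 hr; DNA content per nucleus was then quantified by Hoechst staining and fluorescence plate imaging.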
PINK1 expr mod: A Quantitative High throughput Screen to Identify Chemical Modulators of PINK1 Expression; PINK1 immunofluorescence, high-content cytometry, 24 h; Potency, µM (series often up to 76.6 µM), without a hit: at the top dose activation (PINK1 increase), actives largely listed as activators; 0.2% of 410,000 active; AID 624263, 2012; active means well fitted activation curve with a large enough effect; inconclusive means small, poorly fitted or top-dose-only effect; cell line not stated here; further: potency means the concentration at half of the fitted maximal effect; % of control where 0% means no effect; nearly all actives have a fitted effect of over 65% in size
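Cells are seeded, rested 12 hours, then given compound at five concentrations or DMSO for 24 hours. After fixation, blocking and antibody staining, PINK1 amount and mitochondrial localization are scored; CCCP serves as control.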
* hit, by the source's call; [ ] = remark or other dose. Rows were chosen to be rich in hits. Some 7.1% of all compounds tested hit in one or more screens of this group. Unless noted, the call rests on the fitted dose curve; in most records, active means well fitted curve in the direction sought with a large enough effect; inconclusive means small, poorly fitted or top-dose-only effect, or another doubt; inactive means no such curve, though single readings can be large; an effect the other way counts as inactive or inconclusive.

Screening Cc1ccc2oc3c(c(=O)c2c1)C(c1ccccc1F)N(c1ccccn1)C3=O (stereo unspecified) returned ATXN viability inactive, ATXN2 expr inh 4.1% and PINK1 expr mod -0.6%.
For CC[C@H](CO)Nc1nc(NCc2ccccc2)c2ncn(C(C)C)c2n1 the results were ATXN2 expr inh 24.3µM*.
For COc1ccccc1-c1ccc2c(c1)C(C)(Cc1ccc(Cl)cc1)C(=O)N2 (stereo unspecified) the results were ATXN viability inactive, IL-1B inflam inh 7.1, ATXN2 expr inh 1.3% and PINK1 expr mod 0.5%.
`O=C(CNC(=S)N(Cc1ccccc1)Cc1cccs1)NCc1ccc(F)cc1` gave ATXN viability inactive, IL-1B inflam inh -71.3*, ATXN2 expr inh -6.8%, MCF10A rerep inconclusive, SW480 rerep -8.7% and PINK1 expr mod -0.6%.
Screening Nc1c(C(=O)N/N=C/c2ccccc2Cl)oc2nc(-c3ccccc3)cc(-c3ccco3)c12 returned ATXN2 expr inh -38.0%, MCF10A rerep 8.2µM*, SW480 rerep 18.4µM* and PINK1 expr mod 9.4%.
For CC(C)CCNC(=O)c1cccc(-n2cnc3cccnc32)c1 the results were PINK1 expr mod -1.4%.
Screening CCCCc1ccc(-n2nc3cc(C)c(NC(=O)c4ccc(C#N)cc4F)cc3n2)cc1 returned ATXN viability inactive, ATXN2 expr inh -0.6% and PINK1 expr mod -1.2%.
`CCC(CC)C(=O)c1c[nH]c(C(=O)NN)c1` gave ATXN viability inactive, IL-1B inflam inh 26.8, ATXN2 expr inh -16.9%, MCF10A rerep 10.3µM*, SW480 rerep inconclusive and PINK1 expr mod 7.8%.
CC(C)c1ccc(NC(=O)Nc2nc(C(N)C3CCCCC3)cs2)cc1 (stereo unspecified) was read as ATXN viability inconclusive, IL-1B inflam inh -113.4*, ATXN2 expr inh inconclusive and PINK1 expr mod 0.4%.
Screening CCOC(=O)N1CCC(NC(=O)c2cnn(-c3ccc(F)cc3)c2-n2cccc2)CC1 returned ATXN viability inactive, ATXN2 expr inh 1.6% and PINK1 expr mod -0.1%.
Screening Cn1c(=O)cc(SCC(=O)NCc2ccc(F)cc2)c2ccccc21 returned ATXN viability inactive, IL-1B inflam inh -16.9, ATXN2 expr inh 12.6%, MCF10A rerep 14.6µM*, SW480 rerep 15.1% and PINK1 expr mod 4.7%.
For COc1cccc(NC(=S)N2CCCN(Cc3ccc(F)cc3)C2)c1 the results were ATXN viability inactive, IL-1B inflam inh -13.2, ATXN2 expr inh inconclusive, MCF10A rerep 24.7%, SW480 rerep 2.9% and PINK1 expr mod 2.3%.
`COc1ccc(C(=O)NCC(c2ccc3c(c2)OCO3)N2CCN(c3ccccc3F)CC2)cc1` (stereo unspecified) gave ATXN viability inconclusive, ATXN2 expr inh inconclusive and PINK1 expr mod -0.6%.
CCc1ccccc1NC(=O)c1ccc2[nH]c(C)c(C)c2c1 was read as ATXN viability inactive, ATXN2 expr inh 32.4% and PINK1 expr mod 2.6%.
CCCCN(C)S(=O)(=O)c1cc(-c2nnc3c4ccccc4c(C)nn23)ccc1C was read as ATXN viability inactive, ATXN2 expr inh -7.4% and PINK1 expr mod 1.6%.
`COc1ccc(Br)cc1/C=C/C(=O)c1ccc(NC(C)=O)cc1` gave ATXN viability inconclusive, IL-1B inflam inh -98.9*, ATXN2 expr inh 22.4µM*, MCF10A rerep 6.51µM*, SW480 rerep 14.6µM* and PINK1 expr mod -1.1%.
O=C1/C(=C/c2ccco2)SC(=S)N1CCC(=O)N1CCCCC1CCO (stereo unspecified) was read as IL-1B inflam inh -75.8*, MCF10A rerep -6.9%, SW480 rerep -1.8% and PINK1 expr mod -1.8%.
`COc1ccc(C2CC(=O)N(Cc3ccccc3)c3c2c(C)nn3-c2nc(C)cc(C)n2)c(OC)c1` (stereo unspecified) gave ATXN viability inactive, ATXN2 expr inh -0.9% and PINK1 expr mod -0.2%.
`CCOC(=O)c1c(CSC(=N)N)n(C)c2cc(Br)c(OC(C)=O)cc12` gave IL-1B inflam inh -101.9*, ATXN2 expr inh inconclusive, MCF10A rerep -3.6%, SW480 rerep -57.0% and PINK1 expr mod 5.7%.
For Cc1cc(F)ccc1N1CCC(N2CCN(C(C)C)C(CCO)C2)CC1 (stereo unspecified) the results were ATXN viability inactive, IL-1B inflam inh -2.5, ATXN2 expr inh -7.2%, MCF10A rerep inconclusive, SW480 rerep 0.8% and PINK1 expr mod -0.9%.
Screening O=C(NCCc1nnc2n1CCN(Cc1c(F)cccc1F)CC2)c1ccco1 returned ATXN viability inactive and PINK1 expr mod -0.2%.
`CN1CCN(c2nc(-c3ccc(Cl)cc3)nc3ccccc23)CC1` gave IL-1B inflam inh -89.1*, ATXN2 expr inh -21.4%, MCF10A rerep 0.5%, SW480 rerep -0.3% and PINK1 expr mod 1.8%.
Cc1nc(NC(C)C)c2cnn(CCc3ccccc3)c2n1 was read as ATXN viability inactive, IL-1B inflam inh -18.0, ATXN2 expr inh 33.3%, MCF10A rerep 20.6µM*, SW480 rerep 3.8% and PINK1 expr mod 1.0%.
Screening CSc1nc(C(=O)N2CCc3c(cnc(C)c3CNC(=O)c3ccc4c(c3)OCO4)C2)cs1 returned ATXN viability inconclusive and PINK1 expr mod 0.0%.
Screening CCOc1ccccc1/C=C/c1onc(C)c1S(=O)(=O)N1CCC(C(=O)NC(C)C)CC1 returned ATXN viability inactive, IL-1B inflam inh 7.9, ATXN2 expr inh -12.5%, MCF10A rerep 15.1%, SW480 rerep inconclusive and PINK1 expr mod 3.8%.
`CC(C)(C)OC(=O)NCCCC[C@@H](C(=O)NCCCCCCCCCCC(=O)N1CCN(C(=O)OC(C)(C)C)CC1)n1cc(CCO)nn1` gave ATXN viability 35.5µM*, IL-1B inflam inh 2.6, ATXN2 expr inh inconclusive, MCF10A rerep inconclusive, SW480 rerep -3.1% and PINK1 expr mod 1.4%.
Screening O=[N+]([O-])c1cccc(-c2csc(N/N=C/c3cccc(O)c3)n2)c1 returned ATXN viability inconclusive, IL-1B inflam inh -168.2*, ATXN2 expr inh inconclusive, MCF10A rerep inconclusive, SW480 rerep inconclusive and PINK1 expr mod -1.2%.
